Results on 12 compounds are retold here after ChEMBL document CHEMBL3988442, “University of Dundee, Small-Polar-MMV Screening Library” (2021).

Holding throughout (parameters): scale not given: direction of the effect not stated beside the values
The target of assay [1] is Protein translocase subunit SecA (Escherichia coli (strain K12)) (UniProt P10408). Kind of assay: Assay to Identify E. coli SecA ATPase Inhibitors. It is filed as functional. The conditions noted are these: 30 µM.
Assay [2] concerns the target T1, Ubiquitin-activating enzyme e1, putative (Leishmania donovani (strain BPK282A1)) (UniProt E9BSI1).
T1 sequence (whole entry): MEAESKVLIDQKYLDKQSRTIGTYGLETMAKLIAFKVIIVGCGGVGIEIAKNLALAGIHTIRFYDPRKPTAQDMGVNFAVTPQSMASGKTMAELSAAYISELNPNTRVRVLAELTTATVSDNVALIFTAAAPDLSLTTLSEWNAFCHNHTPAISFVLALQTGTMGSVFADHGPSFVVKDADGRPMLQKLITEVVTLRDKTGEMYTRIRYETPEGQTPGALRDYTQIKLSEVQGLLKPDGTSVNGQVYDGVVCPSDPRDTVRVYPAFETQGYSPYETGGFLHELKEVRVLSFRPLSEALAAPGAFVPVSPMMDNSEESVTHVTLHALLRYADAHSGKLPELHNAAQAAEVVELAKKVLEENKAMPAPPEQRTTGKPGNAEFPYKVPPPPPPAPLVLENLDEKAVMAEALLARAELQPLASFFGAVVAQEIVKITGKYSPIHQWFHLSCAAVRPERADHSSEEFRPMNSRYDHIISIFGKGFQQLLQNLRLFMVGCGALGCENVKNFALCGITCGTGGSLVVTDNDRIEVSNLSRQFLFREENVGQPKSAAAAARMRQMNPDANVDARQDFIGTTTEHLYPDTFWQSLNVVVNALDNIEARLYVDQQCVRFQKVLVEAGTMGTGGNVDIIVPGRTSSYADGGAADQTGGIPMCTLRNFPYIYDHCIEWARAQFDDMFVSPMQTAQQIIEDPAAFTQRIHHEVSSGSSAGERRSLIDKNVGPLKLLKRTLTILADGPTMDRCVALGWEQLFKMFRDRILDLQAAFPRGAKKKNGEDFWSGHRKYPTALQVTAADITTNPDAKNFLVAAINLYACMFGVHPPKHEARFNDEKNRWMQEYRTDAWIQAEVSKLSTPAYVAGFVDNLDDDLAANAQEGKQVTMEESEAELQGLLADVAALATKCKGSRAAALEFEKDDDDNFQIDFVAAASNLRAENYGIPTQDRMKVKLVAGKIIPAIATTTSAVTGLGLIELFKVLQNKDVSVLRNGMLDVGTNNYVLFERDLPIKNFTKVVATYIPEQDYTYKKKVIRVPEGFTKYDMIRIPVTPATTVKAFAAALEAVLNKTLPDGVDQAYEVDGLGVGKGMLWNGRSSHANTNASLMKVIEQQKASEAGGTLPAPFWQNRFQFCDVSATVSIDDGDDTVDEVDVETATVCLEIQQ
Kind of assay: Leishmania donovani Ubiquitin Activating Enzyme (LdE1). It is filed as functional. The conditions noted are these: 30 µM.

The target in assay [3] is Sialic acid-binding Ig-like lectin 9 (Homo sapiens) (UniProt Q9Y336). Kind of assay: Hs-Siglec9 ALPHAscreen SOP 20170721. The conditions noted are these: 10 µM.
The next assay relates to Trypanosoma cruzi. Put plainly: Trypanosoma cruzi phosphomannomutase and mannose-1-phosphate guanylyltransferase assay. The assay is classed as functional. To be noted: 10 µM.
In assay [4] the target is T2, Arginase-2, mitochondrial (Homo sapiens) (UniProt P78540).
T2 sequence (whole entry): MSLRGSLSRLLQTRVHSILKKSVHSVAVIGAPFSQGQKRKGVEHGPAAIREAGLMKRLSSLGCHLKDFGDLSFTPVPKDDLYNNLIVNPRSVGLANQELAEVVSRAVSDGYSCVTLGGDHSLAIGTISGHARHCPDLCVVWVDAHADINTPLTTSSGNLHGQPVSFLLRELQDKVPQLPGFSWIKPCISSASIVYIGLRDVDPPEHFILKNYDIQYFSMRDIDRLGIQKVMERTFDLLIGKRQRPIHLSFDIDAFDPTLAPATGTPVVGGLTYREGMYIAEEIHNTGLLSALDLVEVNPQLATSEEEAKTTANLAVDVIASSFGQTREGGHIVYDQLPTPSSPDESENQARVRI
Put plainly: in vitro enzyme assay to detect the production of urea directly proportional to the activity of Arginase II. Also: in the data most compounds retested in dose-response had high values. The assay is classed as functional. The conditions noted are these: 33.3 µM.

Assay [5] deals with T3, Proteasome subunit beta (Trypanosoma cruzi) (UniProt O96673).
T3 sequence (whole entry): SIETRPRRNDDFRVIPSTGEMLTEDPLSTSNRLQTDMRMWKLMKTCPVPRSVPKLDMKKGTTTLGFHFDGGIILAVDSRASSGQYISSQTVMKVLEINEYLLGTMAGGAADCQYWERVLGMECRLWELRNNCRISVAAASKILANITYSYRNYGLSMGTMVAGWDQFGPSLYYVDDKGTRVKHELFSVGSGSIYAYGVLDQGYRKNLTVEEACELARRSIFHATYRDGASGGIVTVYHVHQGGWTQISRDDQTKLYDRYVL
Put plainly: Trypanosoma cruzi proteasome chymotrypsin-like activity (TcProtChymo) assay. Also: in the data most compounds retested in dose-response had high values. It is filed as functional. The conditions noted are these: 9.37 µM.

The species named for the next assay is Homo sapiens. Put plainly: To identify inhibition of the IFN signalling (Jak-Stat) pathway via expression of an eGFP reporter gene under the control of an IFN-stimulated response element (ISRE) containing MxA promoter. It is filed as functional. The conditions noted are these: 30 µM.
For assay [6], the target named is T4, Tyrosyl-tRNA synthetase, putative (Trypanosoma cruzi (strain CL Brener)) (UniProt Q4DSP6).
T4 sequence (whole entry): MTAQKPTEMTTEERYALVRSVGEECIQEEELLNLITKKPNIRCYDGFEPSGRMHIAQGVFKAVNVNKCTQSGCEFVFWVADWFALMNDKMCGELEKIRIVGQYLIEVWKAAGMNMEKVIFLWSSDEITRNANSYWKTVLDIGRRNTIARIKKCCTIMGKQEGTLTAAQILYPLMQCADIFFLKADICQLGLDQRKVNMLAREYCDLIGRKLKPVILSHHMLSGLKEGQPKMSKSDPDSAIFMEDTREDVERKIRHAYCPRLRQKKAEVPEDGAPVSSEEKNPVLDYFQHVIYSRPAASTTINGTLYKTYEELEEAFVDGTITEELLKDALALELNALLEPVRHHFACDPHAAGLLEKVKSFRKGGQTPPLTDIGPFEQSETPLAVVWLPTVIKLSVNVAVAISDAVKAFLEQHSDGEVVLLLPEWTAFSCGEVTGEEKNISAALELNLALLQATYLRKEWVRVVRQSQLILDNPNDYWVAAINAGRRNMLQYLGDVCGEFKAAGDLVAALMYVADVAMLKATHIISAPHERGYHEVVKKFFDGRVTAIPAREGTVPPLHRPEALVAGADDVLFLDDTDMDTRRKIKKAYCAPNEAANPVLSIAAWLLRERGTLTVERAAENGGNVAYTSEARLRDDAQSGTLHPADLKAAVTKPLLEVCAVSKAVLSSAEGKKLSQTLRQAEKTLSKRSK
Kind of assay: Trypanosoma cruzi tyrosyl tRNA synthetase (TcYRS) _High Tyrosine SOP. Also: in the data most compounds retested in dose-response had high values. The assay is classed as functional. To be noted: 30 µM.

The target in assay [7] is T4, Tyrosyl-tRNA synthetase, putative (Trypanosoma cruzi (strain CL Brener)). Kind of assay: Trypanosoma cruzi tyrosyl tRNA synthetase (TcYRS) SOP. It is filed as functional. To be noted: 30 µM.
Assay [8] deals with Chromo domain-containing protein 1 (Saccharomyces cerevisiae (strain ATCC 204508 / S288c) (Baker's yeast)) (UniProt P32657). Kind of assay: ScCHD-1 Enzyme Inhibition Assay. Also: in the data most compounds retested in dose-response had high values. The assay is classed as functional. The conditions noted are these: 30 µM.

For part of these data: Results with a measured potency or affinity are listed apart.

Chain of Sialic acid-binding Ig-like lectin 9 (Homo sapiens) (Q9Y336 whole entry): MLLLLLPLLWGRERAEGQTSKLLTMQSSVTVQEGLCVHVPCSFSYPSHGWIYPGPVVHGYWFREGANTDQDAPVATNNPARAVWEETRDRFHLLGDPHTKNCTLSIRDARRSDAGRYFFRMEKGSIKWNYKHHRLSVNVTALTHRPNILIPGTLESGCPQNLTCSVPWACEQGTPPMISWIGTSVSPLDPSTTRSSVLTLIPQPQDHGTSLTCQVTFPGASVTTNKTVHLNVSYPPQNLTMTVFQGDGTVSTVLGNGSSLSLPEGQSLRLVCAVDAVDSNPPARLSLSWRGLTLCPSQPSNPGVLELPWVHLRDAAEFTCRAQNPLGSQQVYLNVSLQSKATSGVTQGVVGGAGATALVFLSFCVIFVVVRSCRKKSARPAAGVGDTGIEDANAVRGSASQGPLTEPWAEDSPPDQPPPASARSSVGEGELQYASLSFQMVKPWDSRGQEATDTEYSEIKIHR
Chain of Chromo domain-containing protein 1 (Saccharomyces cerevisiae (strain ATCC 204508 / S288c) (Baker's yeast)) (P32657 whole entry, the tested form may be a part): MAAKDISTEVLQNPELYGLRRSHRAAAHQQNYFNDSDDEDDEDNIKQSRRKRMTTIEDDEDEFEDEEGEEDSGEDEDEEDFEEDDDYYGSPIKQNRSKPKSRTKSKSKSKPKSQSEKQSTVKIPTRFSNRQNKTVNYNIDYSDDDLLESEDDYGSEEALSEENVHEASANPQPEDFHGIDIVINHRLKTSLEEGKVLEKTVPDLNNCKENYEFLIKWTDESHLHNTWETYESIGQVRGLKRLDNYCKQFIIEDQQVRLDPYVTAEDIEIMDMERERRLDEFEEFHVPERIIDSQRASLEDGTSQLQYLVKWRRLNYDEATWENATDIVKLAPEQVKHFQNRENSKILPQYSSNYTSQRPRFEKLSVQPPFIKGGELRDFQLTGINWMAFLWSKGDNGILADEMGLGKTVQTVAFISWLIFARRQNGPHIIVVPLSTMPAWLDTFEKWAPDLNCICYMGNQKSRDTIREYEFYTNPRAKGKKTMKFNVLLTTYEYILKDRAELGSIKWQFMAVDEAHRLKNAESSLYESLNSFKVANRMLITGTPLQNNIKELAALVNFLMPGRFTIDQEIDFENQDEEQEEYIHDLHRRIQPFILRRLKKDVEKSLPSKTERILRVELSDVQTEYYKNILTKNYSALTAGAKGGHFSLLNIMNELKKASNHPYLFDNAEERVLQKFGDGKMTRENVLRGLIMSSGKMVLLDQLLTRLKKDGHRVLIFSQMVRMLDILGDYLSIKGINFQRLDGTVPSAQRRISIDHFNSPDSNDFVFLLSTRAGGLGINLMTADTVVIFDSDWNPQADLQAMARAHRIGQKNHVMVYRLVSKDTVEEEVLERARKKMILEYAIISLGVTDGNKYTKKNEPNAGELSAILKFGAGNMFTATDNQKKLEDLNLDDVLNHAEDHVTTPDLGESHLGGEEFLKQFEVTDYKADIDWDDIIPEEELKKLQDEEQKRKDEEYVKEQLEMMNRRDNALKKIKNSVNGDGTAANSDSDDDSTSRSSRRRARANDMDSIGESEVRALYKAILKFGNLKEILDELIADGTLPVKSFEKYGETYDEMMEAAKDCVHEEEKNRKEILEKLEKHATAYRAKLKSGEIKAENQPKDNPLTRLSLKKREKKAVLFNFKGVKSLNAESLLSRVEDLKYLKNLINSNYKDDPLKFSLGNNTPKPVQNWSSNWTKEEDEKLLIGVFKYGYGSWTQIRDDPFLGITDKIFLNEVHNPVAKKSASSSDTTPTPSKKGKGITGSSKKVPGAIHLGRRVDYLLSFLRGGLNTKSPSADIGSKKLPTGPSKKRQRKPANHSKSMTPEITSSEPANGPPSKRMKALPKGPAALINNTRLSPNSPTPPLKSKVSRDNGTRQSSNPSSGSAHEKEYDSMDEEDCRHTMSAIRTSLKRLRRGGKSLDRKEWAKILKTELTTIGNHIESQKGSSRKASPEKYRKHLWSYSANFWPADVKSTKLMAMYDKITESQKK
Chain of Protein translocase subunit SecA (Escherichia coli (strain K12)) (P10408 whole entry): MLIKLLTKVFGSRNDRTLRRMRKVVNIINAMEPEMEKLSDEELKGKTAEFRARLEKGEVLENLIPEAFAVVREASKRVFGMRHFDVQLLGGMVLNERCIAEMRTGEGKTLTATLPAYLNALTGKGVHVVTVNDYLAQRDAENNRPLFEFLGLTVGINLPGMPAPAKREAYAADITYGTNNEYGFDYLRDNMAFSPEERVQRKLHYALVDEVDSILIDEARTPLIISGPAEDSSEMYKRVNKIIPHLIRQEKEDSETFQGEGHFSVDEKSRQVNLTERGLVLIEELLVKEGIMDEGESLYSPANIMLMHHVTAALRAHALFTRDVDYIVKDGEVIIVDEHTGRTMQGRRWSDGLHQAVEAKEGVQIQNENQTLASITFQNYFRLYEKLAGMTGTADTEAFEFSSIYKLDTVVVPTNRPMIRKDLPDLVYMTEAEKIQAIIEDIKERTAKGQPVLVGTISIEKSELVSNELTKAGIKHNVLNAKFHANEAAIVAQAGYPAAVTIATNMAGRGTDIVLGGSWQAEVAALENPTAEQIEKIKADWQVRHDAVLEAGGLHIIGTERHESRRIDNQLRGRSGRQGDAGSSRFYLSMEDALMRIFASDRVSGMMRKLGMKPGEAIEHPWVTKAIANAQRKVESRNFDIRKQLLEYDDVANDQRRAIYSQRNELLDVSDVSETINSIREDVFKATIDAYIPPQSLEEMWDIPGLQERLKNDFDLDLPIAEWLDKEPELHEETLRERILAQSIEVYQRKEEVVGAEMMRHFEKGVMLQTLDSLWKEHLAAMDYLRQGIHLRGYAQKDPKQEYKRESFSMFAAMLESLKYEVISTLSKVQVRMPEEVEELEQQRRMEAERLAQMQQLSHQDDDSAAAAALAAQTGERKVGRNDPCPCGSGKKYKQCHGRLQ

`Cc1noc(C)c1C(=O)NCc1ccc(N2CCOC(C)C2)nc1` (stereo not given): the Percent Effect in assay [1] is -2.58%; in assay [2], 21.3%; in assay [3], -1.63%; with Trypanosoma cruzi it was -0.402%; in assay [4], -0.887%; in assay [5] it was 12.5%. For the same compound, the Percent Effect in the assay filed under Homo sapiens was 9.59%; in assay [6], 2.63%; in assay [7] it was 15.4%; in assay [8], -13.6%.

As to `CC(C)CCN(C)C(=O)c1nc(S(C)(=O)=O)n2ccccc12`, the Percent Effect is -4.72% in assay [1]; 12.8% in assay [2]; -6.5% in assay [3]; 5.16% with Trypanosoma cruzi; 1.23% in assay [4]; 2.13% in assay [5]. For the same compound, the Percent Effect is 0.306% in the assay listed under Homo sapiens, 6.22% in assay [6], 10.8% in assay [7] and -1.74% in assay [8].

As to `CN(Cc1cn2ccccc2c1C#N)C1CCCN(c2cccnn2)C1` (stereo not given), the Percent Effect in assay [1] is -1.94%; in assay [2], -15.6%; in [3], 10.5%; with Trypanosoma cruzi it was 1.31%; in assay [4], -3.07%; in assay [5] it was 13.7%. Besides, the Percent Effect in the assay filed under Homo sapiens was 6.2%; in assay [6] it was 13.7%; in assay [7] it was 9.41%; in assay [8], -7.9%.

Take `CCc1nccn1C1CCCN(C(=O)c2csc(NC(C)=O)n2)C1` (stereo not given): the Percent Effect in assay [1] is -3.11%; in assay [2] it was 15.6%; in [3], 14.2%; in the assay on Trypanosoma cruzi, -2.98%; in assay [4], 0.205%; in assay [5] it was 8.95%. The Percent Effect in the assay filed under Homo sapiens is -1.12%; in [6] it was 4.9%; in assay [7] it was 11.8%; in assay [8] it was -7.02%.

In the case of `CC1CCCCN1Cc1ccc(-c2ccccc2C(=O)O)cc1` (stereo not given), the Percent Effect in assay [1] was -1.02%; in assay [2], 4%; in assay [3], 1.22%; in the assay with Trypanosoma cruzi, -4.73%; in [4] it was 0.443%; in assay [5], 7.39%. Moreover, the Percent Effect is 12.3% in the assay filed under Homo sapiens, 2.12% in assay [6], 2.5% in [7] and -21.8% in assay [8].

With `Cc1ccc(-c2nc(CN3CCn4c(nnc4C4CC4)C3)cs2)o1`, the Percent Effect was 2.56% in assay [1]; 0% in assay [2]; -11.3% in [3]; -0.0939% in the assay on Trypanosoma cruzi; -2.87% in assay [4]; 16.3% in assay [5]. Further, the Percent Effect in the assay listed under Homo sapiens is 35.1%; in [6] it was 5.26%; in assay [7], 10.8%; in assay [8], -4.37%.

On to `CSc1ccccc1C(C(=O)O)N1CCN(Cc2ccccn2)CC1` (stereo not given), for which the Percent Effect in assay [1] was -6%; in [2], 13.5%; in [3] it was 6.14%; in the assay with Trypanosoma cruzi, 9.21%; in [4], 60.5%; in assay [5] it was 10.8%. Besides, the Percent Effect worked out at 14.2% in the assay filed under Homo sapiens, 6.92% in [6], 19.5% in assay [7] and 0.128% in [8].

`Cc1ccc2oc(C(=O)N3CCCC(n4nc(C)cc4C)C3)cc2n1` (stereo not given): the Percent Effect in [1] was -4.01%; in assay [2], 10.3%; in assay [3], 6.58%; with Trypanosoma cruzi, 0.845%; in assay [4], 1.23%; in assay [5] it was 4.01%. For the same compound, the Percent Effect in the assay listed under Homo sapiens was -2.91%; in assay [6] it was 4.31%; in assay [7] it was 13.2%; in assay [8] it was 3.09%.

On to `CC(=O)N1CC(=O)N(c2ccccc2)CC12CCN(CC1CC1)C2` (stereo not given), for which the Percent Effect in assay [1] is -11%; in assay [2], 1.3%; in [3] it was 22.2%; with Trypanosoma cruzi, -1.27%; in assay [4], -2.02%; in [5] it was 12.1%. In addition, the Percent Effect in the assay listed under Homo sapiens was 15.9%; in [6] it was 2.63%; in assay [7], -5.13%; in assay [8], -0.48%.

In the case of `O=C(CSc1ccc(F)c(F)c1)NS(=O)(=O)c1ccc2c(c1)OCCO2`, the Percent Effect in assay [1] is -1.98%; in assay [2] it was 2.56%; in assay [3], -9.59%; in the assay on Trypanosoma cruzi, 0.282%; in assay [4], 1.23%; in assay [5] it was 3.16%. The Percent Effect in the assay listed under Homo sapiens is 12.6%; in assay [6] it was -4.31%; in assay [7], 8.43%; in assay [8], -1.38%.

As to `Cc1cccnc1C(=O)N1CCCC(c2[nH]ncc2S(C)(=O)=O)C1` (stereo not given), the Percent Effect is -0.892% in assay [1]; 4% in [2]; 0.0565% in [3]; -4.54% with Trypanosoma cruzi; 3.1% in assay [4]; 0.985% in assay [5]. Further, the Percent Effect in the assay listed under Homo sapiens is 20%; in assay [6], 5.29%; in assay [7], 7.5%; in [8], -20.1%.

On to `CC(C)CC(CNC(=O)NCc1cc[nH]n1)N1CCOCC1` (stereo not given), for which the Percent Effect in assay [1] was -1.69%; in assay [2], 17.9%; in assay [3], -27%; in the assay on Trypanosoma cruzi, 7.04%; in [4], 0.82%; in [5], 17.8%. Further, the Percent Effect in the assay listed under Homo sapiens was determined as 11.6%; in assay [6] it was 4.31%; in assay [7] it was 20.5%; in assay [8] it was 25%.
